Screens from PubChem BioAssay.
Sampled rows, rich in hits. Any-hit rate of the full collection: about 4.5%.
Casp1 inh – allosteric or competitive inhibitors of human caspase-1. Potency, µM (top dose mostly 57.5 µM), without a hit: top-dose activity change, negative = inhibition, usual class: inhibitors. AID 900. Caspase-1 enzyme, Ac-WEHD-AFC fluorogenic rate. 0.03% of 75,000 active;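 also: potency is read from the fitted curve at half-maximal effect; plate controls were vehicle for no effect and no substrate for full effect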
Target sequence (P29466 120-297 limits assumed): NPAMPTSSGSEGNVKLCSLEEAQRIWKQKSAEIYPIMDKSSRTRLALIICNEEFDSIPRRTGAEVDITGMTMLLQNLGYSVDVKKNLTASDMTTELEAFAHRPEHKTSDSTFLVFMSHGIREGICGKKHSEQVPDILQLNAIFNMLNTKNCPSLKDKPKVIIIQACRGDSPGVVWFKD
Target sequence (P29466 317-404 limits assumed): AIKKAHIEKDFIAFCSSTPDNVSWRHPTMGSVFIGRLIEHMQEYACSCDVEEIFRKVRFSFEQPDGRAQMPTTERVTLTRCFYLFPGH
GBA mod – human lysosomal glucosylceramidase modulation; 1.1% of 48,000 active; purified enzyme, resorufin glucoside fluorescence (screen aimed at inhibitors), 20 min; Potency, µM; P04062; in the data active = potency below about 15 µM; inconclusive = mostly about 16 µM to 33 µM;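 also: potency is read from the fitted curve at half-maximal effect; the screen sought inhibitors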
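Normal human glucocerebrosidase (0.2 nM final) was assayed with resorufin β-D-glucopyranoside (30 uM final) in 50mM citric acid/KH2PO4, 10mM sodium taurocholate, 0.01% tween-20, pH 5.9. Compounds were titrated; fluorescence (Ex 548, Em 600) read after 20 min at RT.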
HEK293 cAMP ctrl – parental HEK293 cAMP activation (counter-screen) | parental HEK293 CNG cAMP sensor, membrane potential fluorescence | 2.5% of 73,000 active | Potency, µM (doses to about 57.1 µM), without a hit: top-dose activation, actives largely listed as activators; also: potency is read from the fitted curve at half-maximal effect; % of control where 0% means no effect; nearly all actives have a fitted effect of over 55% in size
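Counterscreen for endogenous-receptor signalling: CNG-channel HEK 293 cells report cAMP rise by membrane depolarization. After 60 min dye equilibration with 100 uM RO 20-1724, compounds incubated 30 min before bottom-read fluorescence at 590 nm.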
TSHR ag – activates the human thyroid stimulating hormone receptor; P16473; HEK293-CNG-TSHR cells (CNG channel as cAMP sensor), membrane potential dye, cAMP; Potency, µM (series often up to 57.1 µM), for the others: at the highest dose activation, actives largely listed as activators; 0.48% of 73,000 active; AID 926; active = well fitted activation curve with a large enough effect in the main read-out, with a control signal flat, not every such curve was filed as active; inconclusive = small, poorly fitted or top-dose-only effect, or a change in a side signal; inactive = no such curve, though single readings can be large or run the other way; % of control where 0% means no effect;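 also: the control signal comes from parental cells without the receptor; potency is read from the fitted curve at half-maximal effect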
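HEK 293 cells stably expressing TSHR and a modified CNG channel, with CNG-only parental cells as counterscreen, were preloaded 60 min at room temperature with membrane potential dye containing 100 uM RO 20-1724. Compound exposure was 30 min, and depolarization was read as fluorescence at 590 nm.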
Caspase-7 inhib – blocks human caspase-7 allosterically or competitively | recombinant caspase-7, Ac-DEVD-AFC fluorescence rate | P55210 | 0.02% of 75,000 active | Potency, µM (top dose mostly 57.5 µM), without a hit: at the top dose activity change, negative = inhibition, actives largely listed as inhibitors; active = well fitted inhibition curve with a large enough effect in the main read-out, with a control signal flat, not every such curve was filed as active; inconclusive = small, poorly fitted or top-dose-only effect, or a change in a side signal; also: potency is read from the fitted curve at half-maximal effect; % of control where 0% means no effect
Target sequence (P55210 24-198 limits assumed): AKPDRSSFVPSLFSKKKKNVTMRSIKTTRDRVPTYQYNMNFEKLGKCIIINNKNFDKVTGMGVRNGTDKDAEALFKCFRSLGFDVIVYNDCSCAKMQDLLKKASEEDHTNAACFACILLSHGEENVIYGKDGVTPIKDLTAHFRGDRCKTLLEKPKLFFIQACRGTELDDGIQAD
Target sequence (P55210 207-303 limits assumed): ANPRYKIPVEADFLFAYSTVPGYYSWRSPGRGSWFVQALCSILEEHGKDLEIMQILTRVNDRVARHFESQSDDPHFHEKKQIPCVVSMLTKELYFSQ
ERK AVP block – inhibitors of vasopressin-stimulated ERK signaling pathway; HEK293-V1b, vasopressin-stimulated pERK AlphaScreen; Potency, µM (highest dose often 57.5 µM), for inactives: top-dose activity, negative = inhibition, most hits filed as inhibitors; 0.99% of 72,000 active; AID 995; also: potency is read from the fitted curve at half-maximal effect; % is scaled to controls: 0 for no effect and ±100 for the full control effect; nearly all actives have a fitted effect of over 55% in size
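V1b-HEK293 cells; cpd 30 min 37C; 25 nM vasopressin 5 min; lyse 10 min; AlphaScreen beads 5 hr RT. Normalized to DMSO basal and 25 nM vasopressin; AC50 by Hill fit.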
parental cAMP – raises cAMP in parental HEK293 cells lacking TSH receptor; shares compounds with TSHR ag; parental HEK293 CNG biosensor, cAMP membrane potential fluorescence; activity change, negative = inhibition, % at 32.9 µM; 150 tested, under 10 active; AID 953
An asterisk follows results filed as active; ? = inconclusive; / = not tested or not shown; [ ] = dose if it differs, or a comment. Unless noted, calls follow the shape of the dose curve; as a rule, active = well fitted curve in the direction sought with a large enough effect; inconclusive = small, poorly fitted or top-dose-only effect, or another doubt; inactive = no such curve, though single readings can be large; an effect the other way counts as inactive or inconclusive.

SMILES	Casp1 inh	GBA mod	HEK293 cAMP ctrl	TSHR ag	Caspase-7 inhib	ERK AVP block	parental cAMP
N#Cc1c(SCc2ccccc2)nc(N2CCOCC2)c2c1CCCC2	-3%	/	12%[11.4 µM]	16%[11.4 µM]	2%	53%	/
O=[N+]([O-])c1cccc2c[nH]nc12	-11%	/	11%	/	-17%	-9%	/
O=C(Nc1ccccn1)c1cccc(S(=O)(=O)N2CCOCC2)c1	3%	/	-1%	-6%	0%	4%	/
O=C(c1csnn1)N1CCC2(CC1)CN(c1cccc(-c3ccccc3)c1)C2	-9%	/	?	?	-7%	-19%	/
O=C(c1csnn1)N1CCC2(CCCN(c3ccccc3)C2)CC1	-4%	/	18%	3%	-2%	-5%	/
Cn1cccc1C(=O)N1CCC[C@@]2(CCN(c3ccccn3)C2)C1	1%	/	14%	12%	1%	-11%	/
COc1ccc(O[C@H]2C=C[C@@H](c3ccccc3)O[C@H]2COC(=O)CC/C(C)=N/OCC[C@@H]2C=C[C@H](OC(C)=O)[C@H](COC(C)=O)O2)cc1	-1%[11.5 µM]	/	9%[11.4 µM]	6%[11.4 µM]	0%[11.5 µM]	3%[11.5 µM]	/
CCN(CC)C(c1ccc(F)cc1)c1nnnn1C1CCCCC1 (stereo not given)	-4%	/	17%	7%	-1%	-13%	/
Cc1cc(C)n(S(=O)(=O)c2cc(C(=O)O)c(Cl)cc2Cl)n1	0%	>77	15%	16µM*	0%	-16%	5
COCCNC(=O)C(c1ccc(C)o1)N(C(=O)c1snc(C(N)=O)c1N)c1ccc(C)cc1 (stereo not given)	-7%	>77	9%	32µM*	-1%	-7%	12
COc1ccccc1CNc1ncncc1-c1ccc(N(C)C)cc1	-2%	/	-10%	6.3µM*	-6%	?	/
CCOc1ccc(N(CC(=O)NCc2ccc(F)cc2)S(=O)(=O)c2c(C)noc2C)cc1	-1%	/	8%	13%	-3%	-9%	/
CC1CN(c2oc(-c3ccco3)nc2S(=O)(=O)c2ccccc2)CC(C)O1 (stereo not given)	3%	>77	27%	25µM*	1%	-6%	/
Cc1ccc(S(=O)(=O)Nc2cccc(-c3cn4ccsc4n3)c2)cc1	-2%	/	21%	56%	-17%	-17%	/
Cc1noc(C)c1-c1nccc(Nc2ccc(F)cc2)n1	0%	/	?	?	-2%	-14%	/
CCOC(=O)N/N=C1/C[C@@H](O)[C@@H](O)[C@@H]2[C@@H]3C(=O)N(C(C)(C)C)C(=O)[C@H]3CC[C@@H]12	0%[11.5 µM]	/	0%[11.4 µM]	-3%[11.4 µM]	-1%[11.5 µM]	16%[11.5 µM]	/
COc1cccc(Cn2c(=O)c(C)nc3cnc(OCc4ccccc4)nc32)c1	-7%	/	16µM*	?	-5%	6%	/
COCCN1C=C(C(=O)OC)C(c2ccc(OC)c(OC)c2)C(C(=O)OC)=C1	/	/	6%	0%	?	-7%	/
COc1ccc(NC2=Nc3ccccc3CC2)cc1	-1%	>77	16%	11%	-4%	-24%	/
CC(C)C(NC(=O)c1ccccc1NC(=O)c1ccco1)C(=O)O (stereo not given)	-2%	>77	32µM*	?	3%	21%	/
CC(C)CCNC(=O)NC(=O)CSc1nnc(COc2ccccc2Cl)o1	0%	>77	-22%	-1%	-6%	-13%	/
CC(=O)N1C2(C=CC1(C)C(=O)NCc1ccccn1)CCCCC2 (stereo not given)	-5%	/	16%	3%	-10%	-22%	/
CC(=O)O[C@@H]1[C@H]([N+]2(C)CCCCC2)C[C@@H]2[C@@H]3CC[C@@H]4C[C@@H](OC(C)=O)[C@H]([N+]5(C)CCCCC5)C[C@@]4(C)[C@H]3CC[C@]21C	2%	/	0%	2%	1%	6%	/
O=C(O)c1cccc(NC(=O)c2cccc(S(=O)(=O)N3CCCCC3)c2)c1	5%	>77	8%	7%	0%	14%	/
CCN1CCN(c2cc(C)c3cc(NC(=O)c4ccncc4)ccc3n2)CC1	-6%	/	-5%	-3%	-3%	-17%	/
SMILES	Casp1 inh	GBA mod	HEK293 cAMP ctrl	TSHR ag	Caspase-7 inhib	ERK AVP block	parental cAMP
CCOc1ccc(N(CC(=O)Nc2ccc(C)cc2)S(=O)(=O)c2c(C)noc2C)cc1	-2%	/	3%	3%	-4%	-16%	5[25.6 µM]
O=C(O)CC[C@@]1(c2ccccc2)NC(=O)NC1=O	0%[11.5 µM]	/	9%[11.4 µM]	6%[11.4 µM]	0%[11.5 µM]	-12%[11.5 µM]	/
NC(=O)c1nsc(C(=O)N(CC(=O)NCc2ccc3c(c2)OCO3)C2CCCC2)c1N	-4%	>77	13%	13µM*	-2%	-19%	7
COC(=O)c1ccc(NC(=O)C2CCN(S(C)(=O)=O)CC2)cc1	1%	>77	?	?	2%	0%	/
O=C(Nc1ccc2nc(-c3ccco3)c(-c3ccco3)nc2c1)N1CCCCCC1	/	/	4%	-5%	?	?	/
N#Cc1cc2c(nc1SCC(=O)Nc1nccs1)CCCCC2	/	/	20µM*	?	-28%	-5%	/
CC(C)C1C(C#N)=C(N)Oc2n[nH]c(-c3cccs3)c21 (stereo not given)	-2%	/	3%	11%	3%	16µM*	/
O=C(COC(=O)C1c2ccccc2Oc2ccccc21)Nc1ccc2c(c1)OCO2	-4%	>77	2%	25µM*	-2%	-8%	9
N[C@H](Cc1ccc(F)cc1)C(=O)O	0%	/	8%	8%	1%	8%	/
CC(C)C[C@@H](CC(=O)N[C@@H](CCC(=O)O)CC(=O)O)NC(=O)[C@@H]1CNCC[C@H]1NC(=O)C[C@H](CCCN)NC(=O)C[C@H](Cc1c[nH]c2ccccc12)NC(=O)[C@@H]1CCCC[C@H]1N	/	/	10%	6%	/	/	/
CN(C)c1ccc(-c2nc(NCCc3cnc[nH]3)c3ccccc3n2)cc1	-5%	/	-69%	?	-9%	-20%	/
N#CCCn1c(=O)c(CCc2ccccc2)nc2cnc(OCc3ccccc3)nc21	-7%	/	4µM*	?	-6%	?	/
CS(=O)(=O)c1ccc([C@H](O)[C@H](CF)NC(=O)C(Cl)Cl)cc1	0%[25.7 µM]	/	5%[25.6 µM]	-7%[25.6 µM]	-1%[25.7 µM]	15%[25.7 µM]	/
O=C(Nc1cnn(Cc2ccc(F)cc2)c1)c1cc(-c2ccc(Br)cc2)on1	-4%	/	11%	3%	0%	/	/
O=c1c2ccccc2ncn1-c1ccc2c(c1)OCCO2	-4%	/	7%	6%	0%	/	6[25.6 µM]
N[C@H](CCC(=O)NCC(=O)O)C(=O)O	1%	/	-21%	-2%	1%	7%	/
Cc1cc(-n2c(C)cc(C(=O)CSc3nnnn3-c3ccc(Cl)cc3)c2C)no1	-7%	>77	12%	/	-4%	-5%	14
